These results are taken from PubChem BioAssay AID686978 (National Center for Advancing Translational Sciences (NCATS), 2013).

The campaign covered roughly 420,000 compounds. About 64,000 (15%) were called active. Roughly 27% stayed inconclusive and do not appear here. Not all results are given here. Values without a mark were called inactive. Calls come from the whole dose curve; as a rule, active = well fitted inhibition curve with a large enough effect; inconclusive = small, poorly fitted or top-dose-only effect; inactive = flat fitted curve, though single readings scatter.
% is set by controls: 0 for no effect and ±100 for the full control effect; potency is the fitted concentration of half-maximal effect.

This assay is described as follows: qHTS for Inhibitors of human tyrosyl-DNA phosphodiesterase 1 (TDP1): qHTS in cells in absence of CPT. Note: nearly all actives have a fitted effect of over 55% in size. The following applies: DT40 Tdp1-/- hTDP1 cells, no CPT, ATP luminescence, 48 h; activity change, negative = growth inhibition: at 46.2 µM (top of the series). Put shortly:
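Stably hTDP1-transfected Tdp1-null chicken DT40 cells were treated with library compounds minus camptothecin and grown for at least 48 hr at 37 °C, after which cellular ATP was quantified by luminescence.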
On to `CC1(c2ccccc2Cl)NC(=O)N(CC(=O)NC(=O)NCc2ccco2)C1=O` (stereo not drawn), for which the “activity change, negative = growth inhibition” value is -5.22%.

With `Cc1ccc(F)c(S(=O)(=O)NC(=O)C2(C)CCN2C(=O)c2ccco2)c1` (stereo not drawn), the “activity change, negative = growth inhibition” value is -13.3%.

Consider `Cc1ccc2nc(COc3cccc(NC(=O)c4cccc(Cl)c4)c3)cc(=O)n2c1`, for which the “activity change, negative = growth inhibition” value is -22.2%.

As to `CCOC(=O)C1CCN(C(=O)C2CCCN(S(=O)(=O)c3ccc(OC)c(Cl)c3)C2)CC1` (stereo not drawn), the Potency is 11.6 µM (active).

Regarding `CC(C)c1ccc(CC(=O)N2CCC2(C)C(=O)NS(=O)(=O)c2ccc(C(C)(C)C)cc2)cc1` (stereo not drawn), the “activity change, negative = growth inhibition” value is -8.67%.

Consider `COc1cccc(NC(=S)N(Cc2ccc(C)cc2)Cc2ccccn2)c1`, for which the “activity change, negative = growth inhibition” value was -29.4%.

Regarding `COc1ccc(CN2C(=O)CN=C2Nc2ccc(C)cc2C)cc1`, the “activity change, negative = growth inhibition” value was 5.62%.

As to `N/C(=N\OC(=O)CCn1cccc(C(F)(F)F)c1=O)c1ccc(OC(F)(F)F)cc1`, the “activity change, negative = growth inhibition” value is -14%.

For `COC(=O)c1ccccc1NC(=O)c1ccc(COc2ccccc2Cl)o1`, the “activity change, negative = growth inhibition” value is -23.7%.

As to `CCS(=O)(=O)Nc1ccc(C2=NN(C(C)=O)C(c3cccs3)C2)cc1` (stereo not drawn), the Potency was 5.8 µM (active).

As to `Cc1cc(=O)n2nc(N3CCCC(C(=O)NCc4cccc(Cl)c4)C3)sc2n1` (stereo not drawn), the “activity change, negative = growth inhibition” value is 20.8%.

Turning to `CS(=O)(=O)N1CCc2cc(C(=O)Nc3ccccc3)ccc21`, the “activity change, negative = growth inhibition” value is -3.41%.

For the compound `COC(=O)C1=C(C(=O)c2ccc(C)cc2)C(c2ccccc2)n2nnnc2N1` (stereo not drawn), the Potency entry was “inactive”.

As for `Cc1ccc(C2=C/C(=C\c3cccnc3)C(=O)O2)cc1`, the “activity change, negative = growth inhibition” value is 1.52%.

As for `CCOc1ccc(NC(=S)N2CCC(N(C)CC3CCCO3)CC2)cc1` (stereo not drawn), the “activity change, negative = growth inhibition” value was 1.02%.

As for `O=C(NC1CC1)c1ccc(-c2ccccc2)cc1`, the Potency was 11.6 µM (active).

As for `COc1cc(CNCCSc2nnnn2C)ccc1OCc1ccc(Cl)cc1Cl`, the Potency is 23.1 µM (active).

Turning to `O=C(CSc1ccsc1[N+](=O)[O-])N1CCCCC1`, the “activity change, negative = growth inhibition” value is -9.26%.

Consider `COc1cc(NC(=O)CN2CCN(S(=O)(=O)c3ccc(Br)cc3)CC2)cc(OC)c1`, for which the “activity change, negative = growth inhibition” value was -12.3%.

As for `O=C(Nc1nnc(SCc2ccc(Cl)cc2Cl)s1)C1COc2ccccc2O1` (stereo not drawn), the “activity change, negative = growth inhibition” value is -6.33%.

With `CN(c1nc2ccccc2n2c(-c3ccco3)nnc12)S(=O)(=O)c1ccccc1`, the “activity change, negative = growth inhibition” value is -12.7%.

Consider `CN(CC(=O)NCCc1ccccn1)S(=O)(=O)c1ccc(Cl)cc1`, for which the “activity change, negative = growth inhibition” value is 0.788%.

For the compound `Cc1cccc(NC(=S)Nc2ccc(Br)cc2)c1`, the Potency is 16.4 µM (active).

Turning to `O=C(O)c1ccc(S(=O)(=O)N2CCOCC2)o1`, the “activity change, negative = growth inhibition” value was -2.82%.

As to `CC1(C)O[C@@H]2CC3C4C[C@H](F)C5=CC(=O)C=CC5(C)C4C(O)CC3(C)[C@]2(C(=O)CO)O1` (stereo partly drawn), the “activity change, negative = growth inhibition” value was -13.1%.

For `Cc1ccc(/C=N/NC(=O)Cn2ccc(C(F)(F)F)n2)o1`, the “activity change, negative = growth inhibition” value was -0.299%.

Turning to `CCOC(=O)N1CCN(C(=O)C2CCN(S(C)(=O)=O)CC2)CC1`, the “activity change, negative = growth inhibition” value was -4.04%.

As to `C[C@@H]1O[C@@H](OC[C@H]2O[C@@H](Oc3c(-c4cccc(O)c4O)oc4cc(O)cc(O)c4c3=O)[C@H](O)[C@@H](O)[C@@H]2O)[C@H](O)[C@H](O)[C@H]1O`, the “activity change, negative = growth inhibition” value was -5.29%.

As to `CC1CC(=NNC(=O)C2COc3ccccc3O2)CC(C)(C)C1` (stereo not drawn), the “activity change, negative = growth inhibition” value was -27.9%.

`CCN(CC)S(=O)(=O)c1ccc2[nH]cc(C(=O)NCCc3ccccc3)c(=O)c2c1`: the Potency was 14.6 µM (active).

As for `CC(C)OCCCNC(=O)CNC(=O)c1cccs1`, the “activity change, negative = growth inhibition” value is -7.96%.

For the compound `CC(C)CCC(=O)Nc1cc(S(=O)(=O)N2CCOCC2)ccc1N1CCCC1`, the “activity change, negative = growth inhibition” value was 6.5%.

As for `CC(C)CNS(=O)(=O)c1ccc(C(=O)Nc2ccc3c(c2)OCO3)cc1`, the “activity change, negative = growth inhibition” value was -21.9%.

With `Cc1ccc(OCC(=O)Nc2ccc(N3CCN(C(=O)c4ccco4)CC3)cc2)c(C)c1`, the Potency was 8.2 µM (active).

Consider `O=C(Cn1c[n+](CC(=O)c2ccc([N+](=O)[O-])cc2)cn1)c1ccc([N+](=O)[O-])cc1`, for which the Potency was 20.6 µM (active).

In the case of `COC(=O)C1CCCCN1C(=O)c1ccc(OC2CCN(C(C)=O)CC2)c(OC)c1` (stereo not drawn), the “activity change, negative = growth inhibition” value was -10.1%.

For `COc1cccc(-c2nc3n(n2)C(c2ccccc2Cl)C(C(N)=O)=C(C)N3)c1` (stereo not drawn), the “activity change, negative = growth inhibition” value was -28.2%.

Turning to `Cc1ccccc1NC(=O)CSc1ccc2nnc(-c3ccccn3)n2n1`, the “activity change, negative = growth inhibition” value is -11.4%.

For `CCOC(=O)C1CCN(CC(=O)Nc2ccc(OC)c(S(=O)(=O)N3CCCCC3)c2)CC1`, the “activity change, negative = growth inhibition” value was -21.2%.

Regarding `CCCCOCCCNC(=O)c1ccccc1OCC`, the Potency entry is “inactive”.

`Cc1ccc(C(=O)Nc2cccc3ncccc23)cc1[N+](=O)[O-]`: the “activity change, negative = growth inhibition” value was -9.15%.

For the compound `CC1CCC(NC(=O)c2ccc(N3CCCC3=O)cc2)CC1` (stereo not drawn), the “activity change, negative = growth inhibition” value was 2.73%.

As for `CCOc1ccc(NC(=O)CCNC(=O)c2ccc(Br)cc2)cc1`, the “activity change, negative = growth inhibition” value was -6.82%.

On to `CCOc1ccc(S(=O)(=O)N/N=C(\C)c2ccc(Cl)c(Cl)c2Cl)cc1`, for which the “activity change, negative = growth inhibition” value was -21.3%.

For `Cc1[nH]n(-c2ccc(Cl)cc2)c(=O)c1/C=N/n1c(C)nc2ccccc2c1=O`, the Potency is 18.4 µM (active).

For the compound `CCOC(=O)C1(Cc2cccc(OC)c2)CCCN(S(=O)(=O)c2cccnc2)C1` (stereo not drawn), the Potency entry was “inactive”.

Take `CCOc1cccc(C(=O)Nc2cccnc2)c1`: the “activity change, negative = growth inhibition” value was -13%.

`CC(=O)NCCC(=O)Nc1cc(S(=O)(=O)N2CCOCC2)ccc1N1CCOCC1`: the “activity change, negative = growth inhibition” value is 4.67%.

Consider `O=S(=O)(N/N=C\c1cccn1-c1ccccc1)c1ccc2ccccc2c1`, for which the “activity change, negative = growth inhibition” value was -13.6%.

Consider `Cc1ccc(NC(=O)NNC(=O)c2sccc2-n2cccc2)cc1`, for which the “activity change, negative = growth inhibition” value was -19.7%.

Consider `Cc1cc(Nc2cccc(C(F)(F)F)c2)nc2ccc(NC(=O)c3ccc(=O)[nH]c3)cc12`, for which the Potency is 4.61 µM (active).

Turning to `CC(C)Oc1ccc(C(=O)NCC(=O)Nc2ccc3c(c2)CCC3)cc1`, the Potency entry was “inactive”.

`CC(=O)Nc1ccc(N2C(=O)CCC2=O)cc1C`: the “activity change, negative = growth inhibition” value is -6.41%.
